aSyn UTR act: Activators working through SNCA 5'UTR binding (MLPCN); alpha-synuclein 5'UTR reporter, activators screen; activity score, % (tested at 7.5 µM), hits read low; 300,000 tested, 7.1% active; AID 1814; in the data active means activity score below about -60%
* = called active by the depositor. A selection follows.

SMILES	aSyn UTR act
Oc1c(Br)cc(C=Nc2ccc3nc(-c4ccccc4)[nH]c3c2)c(O)c1Br	-124*
O=C(Nc1ccccc1N1CCCCC1)c1ccc(-c2ccc(Cl)cc2)o1	99
CC(c1nccs1)N(C)C(=O)c1cn(Cc2cccc3ccccc23)nn1 (stereo not given)	-86*
O=C(N/N=C/c1cccc(NC(=O)c2ccc(Cl)cc2)c1)c1cccc(O)c1	-68*
Cc1cc(N2CCOCC2)ccc1/C=C\[N+](=O)[O-]	-101*
O=C(NCc1cccnc1)Nc1ccc(Cl)c(Cl)c1	-110*
C=CCNc1nc(N)c([N+](=O)[O-])c(Nc2ccccc2OC)n1	61
O=c1/c(=C/c2ccc([N+](=O)[O-])cc2)sc2n1CCCN=2	-173*
Cn1c(C(=O)Nc2ccc3c(c2)OCO3)cc2sccc21	-245*
O=c1[nH]c(/C=C/c2ccccn2)nc2ccccc12	-176*
CCC(=O)c1cn(CC(=O)NCc2ccco2)c2ccccc12	-65*
Brc1ccc(-c2nc(-c3cccnc3)no2)o1	-164*
Cc1ccc(C2Cc3cc(O)c(O)cc3CN2)cc1 (stereo not given)	89
COC(=O)c1ccccc1NC(=O)NCCc1ccccc1OC	-134*
O=C(CCc1nnc(CCCc2ccccc2)o1)NC(C1CC1)C1CC1	-146*
COc1ccc(C(=O)N/N=C(\C)c2cccc(NC(=O)c3ccc(F)cc3)c2)c(OC)c1	-66*
Cc1ccc(Nc2nc(Cl)nc(NC(C)(C)C)n2)cc1	-154*
Cc1nc2ccccc2c(=O)n1/N=C/c1cccs1	-79*
Cc1ccc(NCc2nc3ccccc3n2CCOc2ccccc2)cc1	-136*
Cc1ccc(Nc2nc(CSc3nnnn3C)cs2)cc1	-103*
CC(C)Oc1ccc(C(=O)Nc2nnc(SCC(=O)N3CCOCC3)s2)cc1	98
COc1cccc(N2CCN(C(=O)c3ccc(CS(=O)c4ccc(C)cc4)o3)CC2)c1 (stereo not given)	97
Cc1cccnc1Nc1nc(-c2ccc(O)c(O)c2)cs1	-232*
Cc1ccccc1C(=O)NCCSc1ccccc1	-111*
CC(=O)COc1ccc2c(C)c(C)c(=O)oc2c1	-118*
SMILES	aSyn UTR act
Fc1ccc(N/N=C/c2ccncc2)c(F)c1	-177*
CCCC1CCC(c2nc(-c3cccnc3)no2)CC1 (stereo not given)	-166*
Oc1ccc(/C=C/c2ccc3ccccc3n2)cc1	90
O=C(Nc1cccc(C(F)(F)F)c1)Nc1ccc(N2CCCC2)c(S(=O)(=O)Nc2ccccc2Cl)c1	93
Cc1[nH]nc(Nc2ccc(Br)cc2)c1[N+](=O)[O-]	-164*
COc1ccc(NC(=O)c2sc3nc(C)cc(C)c3c2N)cc1	-172*
CCOc1ccc(NC(=O)c2ccccc2O)cc1	-66*
Oc1ccccc1N=Cc1sc2ccccc2c1Cl	-104*
Cc1nn(-c2ccccc2)c(N)c1N=Nc1ccc2ccccc2c1	-242*
O=C(NCCc1ccccc1)c1ccco1	-85*
CC(C)Cc1ccc(C(C)C(N)=NCCc2ccccc2)cc1 (stereo not given)	-75*
N#C/C(=C\c1ccc(N2CCCCC2)o1)C(=O)Nc1cccc(Br)c1	-178*
COc1ccc(OCc2cc(C(=O)N3CCCC(CO)C3)no2)c2ccccc12 (stereo not given)	-102*
CC(/C=N/NC(=O)c1ccccc1C)=C\c1ccccc1	-136*
Cc1oc(-c2ccc(-c3ccccc3)cc2)nc1CN(C)C1CCOC1 (stereo not given)	-113*
O=c1[nH]c(-c2ccccn2)nc2sc(-c3ccccc3)cc12	-91*
Cc1ccnc(NC(=O)Nc2cccc(F)c2)n1	-115*
Oc1ccc(N=Nc2n[nH]c(-c3ccccc3)n2)cc1	-85*
CCOc1cccc(C(=O)Nc2cccc(-c3nnc(-c4ccccc4)o3)c2)c1	-77*
CC(=O)c1cccc(NC(=S)NC(=O)c2ccc(C)cc2)c1	-83*
COc1ccc(NC(=S)N/C(=N/S(=O)(=O)c2ccc(C)cc2)c2ccccc2)cc1	-146*
COc1ccc(-c2nc(CN3CCN(c4cc(C)nc(C)c4)CC3)c(C)o2)c2ccccc12	68
CC(=O)c1c(C)[nH]c(C(=O)Nc2ccc(C)cn2)c1C	85
COc1ccc(CCC(=O)Nc2sccc2C#N)cc1	-156*
Cc1nn(-c2ccc(N3CCCCC3)nn2)c(C)c1CCC(=O)Nc1ccc(F)cc1	-90*
SMILES	aSyn UTR act
COc1ccc(NC(=O)n2ncc3c(C)cccc32)cc1OC	-165*
Cc1cc(NC(=O)c2ccccc2Cl)no1	-68*
O=C(c1cc2ccccc2oc1=O)N(Cc1ccccc1)C1CCS(=O)(=O)C1 (stereo not given)	-88*
CCc1ccc(NC(=O)[C@H](C)NC(=O)C2CCN(C(=O)[C@@H](N)Cc3ccccc3)CC2)cc1	-84*
Fc1cccc(F)c1CSc1nc2ccccc2[nH]1	-127*
COc1ccc(-c2cc(CS(=O)(=O)c3ccccc3)on2)cc1	-158*
Clc1ccc(-c2cn3c(n2)CCC3)cc1	-192*
O=C(Nc1ccc2ccccc2c1)c1cccnc1	-161*
CC(=O)C1=NOC(CNc2ncc(C(F)(F)F)cc2Cl)C1 (stereo not given)	-86*
COc1cccc(N2CCN(C(=O)c3ccc(CS(=O)c4ccccc4Cl)o3)CC2)c1 (stereo not given)	110
COc1ccc(C(=O)N=c2sccn2C)cc1	-114*
O=C(COc1ccc2ccccc2c1)N1CCCC1	-68*
C=CCSc1nnc(-c2ccc(Cl)cc2Cl)o1	-78*
CCc1ccc(-c2ccc(SCC(=O)Nc3nnc(C)s3)nn2)cc1	-83*
CC(=O)n1cc(N(C(=O)CCl)c2ccc(Cl)cc2)c2ccccc21	103
C/C(=N\NC(=O)c1ccccc1)c1ccccc1F	-88*
CC1CC(C)(C)NC(=S)N1CCCC(=O)Nc1ccc2c(c1)OCCO2 (stereo not given)	-91*
O=C1CCCC1C(=O)Nc1ccc2ccccc2c1 (stereo not given)	-121*
Cc1nc2c(-c3ccc(Cl)cc3)c(C)[nH]n2c(=O)c1Cc1ccccc1	78
O=C(Cc1ccc(Br)cc1)N1CCc2ccccc2C1	-145*
Cc1ccc(-c2onc3ccc(C(=O)O)cc23)cc1	-200*
C=CCSc1ncc(-c2ccccc2)cn1	-160*
CN(C)c1cccc(C(=O)NNC(=S)NC2CCCC2)c1	-64*
Cc1cc(C)nc(/N=C(\N)N2CCc3ccccc32)n1	-62*
COc1ccc(NC(=O)Nc2ccccc2OC)cc1	-96*
SMILES	aSyn UTR act
N=c1n(N)c2ccccc2n1CC(=O)c1ccc(Br)cc1	-109*
C=CCNc1nc(N)c(C(=O)Nc2cc(C)on2)s1	-111*
C/C(CC(=O)Nc1cccc2c1CCCC2)=N\NC(=O)c1ccccc1N	-110*
CCOc1cc(/C=C2/NC(=S)NC2=O)ccc1OCc1ccc([N+](=O)[O-])cc1	62
Cc1nnc(SCc2nc3ccccc3s2)n1-c1ccccc1	-195*
O=C(/C=C/c1cccc(F)c1)c1ccc(N2CCOCC2)cc1	-80*
Cc1[nH]c2ccccc2c1C(=O)C(=O)Nc1ccc2c(c1)OCCO2	-126*
COc1ccccc1C(=O)Nc1nc2ccccc2s1	109
CC(=O)c1ccc(NC(=O)c2sc3nc(C)c(C)c(C)c3c2N)cc1	-233*
COc1ccc(-c2cc3ccc(OCC(C)=O)cc3oc2=O)cc1OC	-125*

Compound activity deposited in PubChem by Broad Institute.
